# Bioassay records deposited in PubChem by National Center for Advancing Translational Sciences (NCATS).
# In the library only some 18% were active in any assay of this set; here they are far more common.
# TDP1 cell CPT: qHTS for Inhibitors of human tyrosyl-DNA phosphodiesterase 1 (TDP1): qHTS in cells in presence of CPT | chicken DT40 Tdp1-/-;hTDP1 cells + 20 nM CPT, ATP luminescence, 48 h | Potency, µM (top dose mostly 46.2 µM), for inactives: at the highest dose activity change, negative = growth inhibition, hits mostly inhibitors | hit rate 12% among 420,000; also: potency is read from the fitted curve at half-maximal effect; % is scaled to controls: 0 for no effect and ±100 for the full control effect; nearly all actives have a fitted effect of over 55% in size
#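 Chicken DT40 Tdp1-/- cells stably complemented with human TDP1 were seeded at 400 cells/well in medium containing 20 nM camptothecin, exposed to pin-transferred compounds, and grown at 37 °C for at least 48 hr. Viability was read as ATP luminescence.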
# HepG2 tox: qHTS for Inhibitors of TGF-b: Cytotox Counterscreen. HepG2 CAGA-GFP viability, ATP luminescence, 18 h. Potency, µM (series often up to 46.1 µM), inactives show top-dose activity change, negative = cytotoxicity, actives largely listed as cytotoxic. hit rate 0.76% among 410,000; also: potency is read from the fitted curve at half-maximal effect
#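 HepG2 CAGA-GFP cells (1000/well, DMEM with 1% FBS) received compound, then TGF-beta at 500 pg/mL final, and were incubated 18 hours at 37 degrees C. Viability was read by CellTiter-Glo luminescence. Media-only wells were set as complete cell-killing and DMSO as no toxicity.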
# TDP1 block: qHTS Assay for Inhibitors of Tyrosyl-DNA Phosphodiesterase (TDP1). recombinant TDP1, AlphaScreen DNA substrate cleavage. Tyrosyl-DNA phosphodiesterase 1 (Homo sapiens), Q9NUW8. AID 485290, 2010. hit rate 0.28% among 350,000. Potency, µM (doses to about 130 µM), inactives show top-dose activity change, negative = inhibition, hits mostly inhibitors; also: potency is read from the fitted curve at half-maximal effect; % is scaled to controls: 0 for no effect and ±100 for the full control effect; nearly all actives have a fitted effect of over 40% in size
# Target sequence (Q9NUW8 whole entry, looked up): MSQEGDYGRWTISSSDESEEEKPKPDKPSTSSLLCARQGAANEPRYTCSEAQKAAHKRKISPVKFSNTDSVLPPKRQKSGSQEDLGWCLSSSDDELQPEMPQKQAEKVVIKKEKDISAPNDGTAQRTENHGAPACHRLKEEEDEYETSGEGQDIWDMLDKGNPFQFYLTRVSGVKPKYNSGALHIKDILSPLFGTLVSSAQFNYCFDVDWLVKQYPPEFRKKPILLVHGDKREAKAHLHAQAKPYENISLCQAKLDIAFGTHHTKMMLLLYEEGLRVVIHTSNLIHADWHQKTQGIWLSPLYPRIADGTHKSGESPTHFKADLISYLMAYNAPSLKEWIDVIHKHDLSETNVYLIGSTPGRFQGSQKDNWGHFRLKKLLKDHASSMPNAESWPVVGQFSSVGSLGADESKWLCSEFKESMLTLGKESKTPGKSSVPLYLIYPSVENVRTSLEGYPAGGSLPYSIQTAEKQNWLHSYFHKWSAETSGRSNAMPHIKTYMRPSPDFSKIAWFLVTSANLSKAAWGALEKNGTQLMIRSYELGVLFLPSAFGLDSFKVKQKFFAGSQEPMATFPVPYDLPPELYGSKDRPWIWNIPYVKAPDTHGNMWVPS
#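 Recombinant human Tdp1 (E. coli-expressed, 1 nM final) preincubated with compounds 15 min at room temperature, then 5'-biotin/3'-phosphotyrosine-FITC DNA substrate (15 nM final) added for 5 min. AlphaScreen beads (10 ug/ml final) added 10 min; cleavage lowers signal.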
# TGFb inhibitor: qHTS for Inhibitors of TGF-b | Potency, µM (top dose mostly 46.1 µM), for the others: at the top dose activity, negative = inhibition, actives largely listed as inhibitors | HepG2 CAGA-GFP TGF-b/SMAD3 reporter, GFP fluorescence, 18 h; TGF-beta stimulated, 500 pg/mL final | hit rate 1.2% among 410,000 | AID 588855, 2011; also: potency is read from the fitted curve at half-maximal effect; % is scaled to controls: 0 for no effect and ±100 for the full control effect; nearly all actives have a fitted effect of over 65% in size
#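 GFP signal (ex488/em500-530) from TGF-beta-stimulated HEPG2 CAGA-GFP cells, 500 pg/mL final, 18 h at 37 degrees C in DMEM plus 1% FBS, normalized to unstimulated and DMSO-stimulated controls.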
# TDP1 cell noCPT: qHTS for Inhibitors of human tyrosyl-DNA phosphodiesterase 1 (TDP1): qHTS in cells in absence of CPT; AID 686978, 2013; hit rate 15% among 420,000; DT40 Tdp1-/- hTDP1 cells, no CPT, ATP luminescence, 48 h; Potency, µM (doses to about 46.2 µM), without a hit: at the highest dose activity change, negative = growth inhibition, actives largely listed as inhibitors; also: potency is read from the fitted curve at half-maximal effect; % is scaled to controls: 0 for no effect and ±100 for the full control effect; nearly all actives have a fitted effect of over 55% in size
#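 No-CPT arm: Tdp1-/-;hTDP1 DT40 cells (400/well) plus compounds, incubated ≥48 hr at 37 °C. Readout CellTiter-Glo luminescence.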
# IL1B secr inh: qHTS for Inhibitors of Inflammasome Signaling: IL-1-beta AlphaLISA Primary Screen; hit rate 4.7% among 360,000; THP-1 LPS/ATP IL-1B secretion, AlphaLISA, 16 h; hits give low values; AID 743279, 2014; activity change, % at 57.5 µM; in the data active = activity change below about -50%; inconclusive = mostly about -30% to -49%; also: % is scaled to controls: 0 for no effect and ±100 for the full control effect
#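 THP-1 cells pretreated 1 hr with compounds (up to 57.5 uM final), then stimulated with LPS (250 ng/mL final) plus ATP (1.25 mM final); secreted IL-1B measured by AlphaLISA after 16 hr, decreased signal indicating inhibition.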
# * = called active by the depositor; ? = inconclusive; . = no result shown; [ ] = dose if it differs, or a comment. Unless noted, calls follow the shape of the dose curve; as a rule, active = well fitted curve in the direction sought with a large enough effect; inconclusive = small, poorly fitted or top-dose-only effect, or another doubt; inactive = no such curve, though single readings can be large; an effect the other way counts as inactive or inconclusive.
SMILES,TDP1 cell CPT,HepG2 tox,TDP1 block,TGFb inhibitor,TDP1 cell noCPT,IL1B secr inh
COc1ccc(NC(=O)CN(C)C(=O)c2ccc(S(=O)(=O)Nc3ccccc3C)cc2)cc1,-19%,2%,4%,-7%,?,7
CC(=O)Nc1ccc(S(=O)(=O)Oc2ccc(/C=N/NC(=O)c3ccc(Cl)cc3)cc2)cc1,21µM*,-19%,4%,0%,16µM*,-3
COc1ccccc1CNS(=O)(=O)c1ccc(N2CCCC2)cc1Br,16µM*,-3%,1%[56.1 µM],?,?,-5
O=C(CSc1ncnc2sccc12)NCc1ccc2c(c1)OCO2,1%,1%,2%,0%,0%,11
Cc1sc(NC(=O)c2ccccc2)c(C(c2ccc(Cl)cc2)N2CCN(CCO)CC2)c1C (stereo not drawn),23µM*,-108%,-2%,?,26µM*,-66*
Cc1ccc(S(=O)(=O)CNC(=S)c2cccc(Cl)c2)cc1,-9%,-4%,10%,?,?,-9
COc1c(S(=O)(=O)NCCCn2ccnc2)ccc(Cl)c1Cl,-8%,-7%,6%,1%,-14%,16
CCOc1ccc2nc(N3C(=O)/C(=C/c4ccccc4)NC3=S)sc2c1,23µM*,-13%,8%,-19%,?,20
CN1CCN(S(=O)(=O)c2ccc(Nc3cccc(Cl)c3)c([N+](=O)[O-])c2)CC1,?,-9%,11%,-19%,23µM*,-8
COc1ccc(-c2ccc3c(c2)S(=O)(=O)c2cccc(C(=O)N4CCN(c5ccc(Cl)cn5)CC4)c2C3=O)cc1OC,-5%,4%,4%,-1%,?,61
COc1ccc(S(=O)(=O)N(C)c2ccc(C(=O)N3CCCCC3)cc2)cc1OC,7.3µM*,-11%,.,4%,21µM*,46
Cc1ccc(C(=O)N(C)Cc2nc3ccccc3c(=O)[nH]2)cc1NC(=O)c1ccco1,-2%,-2%,0%,-3%,-17%,26
CCc1ccc(Nc2ccc(S(=O)(=O)N3CCOCC3)cc2[N+](=O)[O-])cc1,?,-23%,8%,?,?,-15
CN1CCN(c2ncc3nc(-c4ccccc4)c(=O)n(Cc4ccc(F)cc4)c3n2)CC1,-12%,.,.,.,-30%,.
O=C(Nc1nccs1)C1CC=CC2CCN(Cc3ccc(Cl)c(Cl)c3)C(=O)C21 (stereo not drawn),.,-3%,6%,-10%,.,.
COc1ccc(CNc2cc([N+](=O)[O-])ccc2OC)cc1,-19%,-17%,-5%,2%,-17%,-23
O=C(CSc1nnc2c(Cl)cc(C(F)(F)F)cn12)NCc1ccc(F)cc1,4%,0%,-3%,3%,-23%,6
Cc1cc(C)c(C)c(S(=O)(=O)NCc2ccncc2)c1C,21µM*,-10%,4%[0.0935 µM],-8%,13µM*,-4
Cc1ccc(S(=O)(=O)NCCC(=O)OCC(=O)N2CCCC2=O)cc1C,-5%,-4%,6%,?,-8%,11
O=C(/C=C/c1ccco1)Nc1cc(Cl)ccc1C(=O)O,?,0%,-8%,-11%,?,0
CC1Cc2ccccc2N1C(=O)CSc1nn2c(=O)c(C(C)(C)C)nnc2s1 (stereo not drawn),?,-44%,3%,-26%,?,-96*
CCC1CCCCN1CCCNC(=O)c1ccc(CS(=O)(=O)c2ccccc2OC)o1 (stereo not drawn),-6%,2%,3%,3%,28%,-7
Cc1cc(=O)[nH]c(SCC(=O)Nc2c(C)n(C)n(-c3ccccc3)c2=O)c1C#N,-18%,4%,2%,-2%,-3%,-21
CN(Cc1ccccc1)C(=O)[C@H](Cc1ccc2ccccc2c1)NC(=O)[C@@H]1C[C@@H](O)CN1C(=O)c1cn(C)c2ccccc12,.,.,13%,.,.,.
Cc1c(C(=O)Nc2ccc3c(c2)OCCO3)sc2nc(-c3ccccc3)cn12,8.2µM*,-32%,3%,-29%,5.8µM*,-92*
SMILES,TDP1 cell CPT,HepG2 tox,TDP1 block,TGFb inhibitor,TDP1 cell noCPT,IL1B secr inh
Cc1ccc(NC(=O)C[n+]2cc(-c3ccccc3)n3c2CCC3)c(C)c1,-21%,6%,5%,-1%,?,-16
CC(=O)c1ccc(Nc2ccc3cc(S(=O)(=O)N4CCCC4)ccc3n2)cc1,21µM*,-35%,-3%,-3%,?,.
CC(=O)N1c2ccc(S(=O)(=O)NCCC(=O)Nc3ccc(OC(F)(F)F)cc3)cc2CC1C (stereo not drawn),18µM*,-2%,1%,-16%,?,21
CN(C)S(=O)(=O)c1cccc(NC(=O)c2cncc(Br)c2)c1,?,7%,0%,10%,?,-9
CCN1CCN(S(=O)(=O)c2cc(OCC(=O)NC3CCCCC3)c(C)cc2Cl)CC1,23µM*,-24%,5%,?,?,?
Cc1cccc(N2CCN(C(=O)CC(NC(=O)c3ccccc3)c3ccccc3)CC2C)c1 (stereo not drawn),?,-13%,0%,-3%,29µM*,-11
C[C@H](CO)N1C[C@H](C)[C@@H](CN(C)Cc2ccc(Cl)c(Cl)c2)Oc2c(NS(=O)(=O)c3ccc(F)cc3)cccc2C1=O,?,-16%,3%,?,23µM*,-82*
COc1ccc(S(=O)(=O)Nc2c(C)nn(C)c2C)cc1Br,-25%,-7%,-3%,-9%,?,13
CCN1CCOC(=O)C1CC(=O)Nc1cccc(OC)c1 (stereo not drawn),5.2µM*,-6%,6%,-15%,21µM*,.
Cc1c(CCOC(=O)c2ccc(Cl)cc2Cl)sc[n+]1CC(=O)c1ccc(Br)cc1,?,14µM*,3%,?,18µM*,?
NC(CCc1ccccc1)c1csc(Nc2ccc(C(=O)c3ccccc3)cc2)n1 (stereo not drawn),16µM*,16µM*,.,?,18µM*,?
CCN(CC)c1ccc(NC(=O)c2cc3c(=O)n4cccc(C)c4nc3n2C)c(C)c1,-22%,10%,1%,11%,?,.
CCOc1ccc2[nH]c(=O)c(CN(CCCN3CCOCC3)Cc3nnnn3Cc3ccc(OC)cc3)cc2c1,?,-8%,0%,?,21µM*,-16
Cc1nc2cc(C)c(C)cc2o1,20%,-31%,.,0%,33%,3
